Assay outcomes (PubChem BioAssay)
Compounds with a hit are over-represented: about 4.8% of the library has one in this group of screens.
ssDAF-12 act: activators of S. stercoralis DAF-12 nuclear receptor; HEK293 ssDAF-12/GRIP1 lit1-tk-luc reporter, luminescence; % of 3 µM dafachronic acid response; activation, % at 6.8 µM; 370,000 compounds, 1% hits; AID 652126;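 active means activation above the mean over all tested compounds plus 3 SD, cut at about 0.9% in these data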;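 further: 0% = DMSO-only wells and 100% = 3 µM delta7-dafachronic acid wells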
DAX1 inh-1: NR0B1 (DAX1) inhibition; inhibition, % at 6.75 µM; P51843; HEK293 Gal4-DAX1 luciferase reporter, luminescence; 340,000 compounds, 0.99% hits; AID 504766;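 active means inhibition above the mean over all tested compounds plus 3 SD, cut at about 4.2% in these data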;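 further: 0% = DAX1-transfected cells with DMSO and 100% = empty-vector control cells with DMSO; inhibition shows as a rise in luminescence from relieved DAX1 repression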
Target sequence (P51843 207-470 limits assumed): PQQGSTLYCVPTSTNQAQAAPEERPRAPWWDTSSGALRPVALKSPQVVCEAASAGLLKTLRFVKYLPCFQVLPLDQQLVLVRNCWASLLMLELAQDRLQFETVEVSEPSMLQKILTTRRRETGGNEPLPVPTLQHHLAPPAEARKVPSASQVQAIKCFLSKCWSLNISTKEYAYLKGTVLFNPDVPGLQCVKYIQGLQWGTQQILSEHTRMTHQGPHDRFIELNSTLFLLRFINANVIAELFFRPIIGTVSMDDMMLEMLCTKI
DAX1 inh-2: inhibitors of DAX1 repression of SF-1 activated StAR promoter; HEK293T StAR-luciferase reporter, SF-1/DAX-1 repression relief; inhibition, % at 6.8 µM; 370,000 compounds, 1.1% hits;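 active means inhibition above the mean over all tested compounds plus 3 SD, cut at about 3.6% in these data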;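 further: 0% = DAX-1 cells with DMSO and 100% = cells lacking DAX-1 with DMSO; higher inhibition means more luminescence from relief of DAX-1 repression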
NR1D1 modulator: modulators of human Rev-erb alpha DNA binding | Rev-erbα–FITC-DNA binding, fluorescence polarization, 90 min | activity, % at 10 µM | 370,000 compounds, 0.79% hits | AID 1259318;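 active means activity above about 14%, limit read from the data; passing the limit was not always enough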;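 further: 0% = DMSO wells with 35 nM protein and 100% = DMSO wells with 750 nM protein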
hgDAF12 agonist: agonists of H. glycines DAF-12 nuclear receptor. HEK293 GAL4-hgDAF12 UAS-luciferase reporter, agonist luminescence; normalized to butyrate control. activation, % at 6.8 µM. 370,000 compounds, 1.8% hits;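 active means activation above a cutoff set at the mean of all screened compounds plus 3 SD, cut at about 10% in these data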;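 further: 0% = DMSO wells and 100% = sodium butyrate wells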
hcDAF12 agonist: H. contortus DAF-12 activation, primary screen | 370,000 compounds, 1.4% hits | HEK293 hcDAF-12 lit1-tk-luc reporter, luminescence; 0% DMSO, 100% Δ7-dafachronic acid | AID 652067 | activation, % at 6.8 µM;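 active means activation above the mean of all tested compounds plus 3 SD, cut at about 5.5% in these data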;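 further: 100% = response to 3 µM Δ7-dafachronic acid high control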
* hit, by the source's call; nt = not tested or not shown.

SMILES	ssDAF-12 act	DAX1 inh-1	DAX1 inh-2	NR1D1 modulator	hgDAF12 agonist	hcDAF12 agonist
CCCn1c(-c2cccc([N+](=O)[O-])c2)nc2c1c(=O)[nH]c(=O)n2Cc1ccccc1	-1.0	6.4*	-0.9	-8.5	-0.1	-0.3
Cc1ccc2nc3sc(C(=O)N4CCOCC4)c(N)c3cc2c1	0.7	1.3	3.7*	2.0	8.6	6.5*
Cc1ccccc1NC(=O)N(C)[C@H]1C[C@H]2c3[nH]c4c(-c5ccccc5)cccc4c3CCN2C[C@H]1[C@H](C)O	-2.1	nt	-1.4	5.6	0.3	-2.5
CCc1ccc(OCC(=O)O/N=C(\N)c2ccccn2)cc1	-0.7	nt	3.5	-3.6	11.4*	3.1
CCOC(=O)c1c(C)c[nH]c1C	0.5	nt	0.2	-1.5	-2.6	-1.4
O=C(O)C1CC=CCC1C(=O)NCc1cn2ccccc2n1 (stereo not given)	1.1*	-0.2	-0.4	-2.7	1.1	0.3
COC(=O)[C@]12C[C@H](CC(=O)NCc3cccc4ccccc34)C(=O)N(Cc3ccco3)C1=C[C@H](C(C)(C)C)O[C@@H]2C	-0.8	nt	0.7	-3.6	-2.3	-2.8
O=C(O)c1ccc(NC2=C(Cl)C(=O)c3ccccc3C2=O)cc1	0.9*	3.3	-0.1	4.9	2.2	6.7*
CCOC(=O)[C@@]12CCCC=C1N(CCc1ccc(Cl)cc1)C(=O)[C@H]2CC(=O)N1CCOCC1	-2.4	nt	-3.3	8.5	-5.6	-5.0
CN(C)CC(=O)N[C@H]1C[C@@H]2O[C@@H](CO)CC[C@@H]2O[C@@H]1CCc1ccc(C2=CCCCC2)cc1	-1.5	nt	0.8	1.0	-1.1	-1.0
O=C(O)COn1c(-c2ccccc2)nc2ccc(Cl)cc21	1.1*	-0.2	0.7	0.1	6.0	3.2
Cn1cc(C=CC(=O)O)c2nccnc21	1.3*	0.3	0.0	1.1	1.9	4.1
C[C@H]1Cn2nncc2Cn2c3ccccc3c(=O)n21	-0.2	nt	-1.0	-4.3	-2.4	-1.8
O=C(NCCc1ccc(Cl)cc1)c1ccc2c(c1)OCCO2	0.1	0.7	2.4	-3.7	11.1*	4.6
O=C(O)CCn1c(=O)sc2ccccc21	-1.4	0.4	-0.6	-2.6	0.8	-0.7
Cc1cccnc1NC(=O)CNC(=O)c1sc2ccccc2c1Cl	-0.4	-0.2	-0.5	1.4	1.1	0.8
CCOC(=O)c1cc(C#N)c(SCC(N)=O)[nH]c1=O	-1.5	4.5*	0.2	-5.2	1.7	0.5
O=C(NCC1CCN(C(=O)C(=O)c2cccs2)CC1)c1cccnc1	-0.7	nt	0.1	-3.2	3.0	1.0
O=C(NCC(=O)N(CCN1CCOCC1)C(C(=O)NC1CCCC1)c1cccs1)c1ccco1 (stereo not given)	-1.1	4.7*	0.7	-1.5	2.6	1.5
COC(=O)C[C@H]1CC[C@H]2[C@H](COc3ccc(NS(=O)(=O)c4cccc(OC)c4)cc3C(=O)N2C)O1	-0.5	nt	-1.6	3.4	3.0	-2.4
CN(C)c1ccc(/C=C/c2cccc[n+]2[O-])cc1	-0.9	nt	0.8	3.9	4.8	6.3*
Cc1ccc(-c2c(C(=O)NCC(C)C)oc(=O)c3ccccc23)cc1	-1.0	nt	-0.2	-2.6	-2.7	-1.1
COC(=O)[C@]12C[C@H](CC(=O)N3CCCC3)C(=O)N(Cc3cccc4ccccc34)C1=C[C@H](C(C)(C)C)O[C@@H]2C	-1.1	nt	-0.7	1.7	0.5	-0.8
COC(=O)[C@@H](C)NC(=O)c1ccc2oc(CCc3ccccc3)nc2c1	-0.2	2.7	0.5	-2.4	11.2*	4.1
COc1ccc(C2c3[nH]c4ccccc4c3C[C@H]3C(=O)N(c4ccccc4C(=O)NCCN4CCOCC4)C(=O)N23)cc1 (stereo not given in full)	-0.3	-0.7	-0.1	-1.3	0.2	2.4
SMILES	ssDAF-12 act	DAX1 inh-1	DAX1 inh-2	NR1D1 modulator	hgDAF12 agonist	hcDAF12 agonist
O=S1(=O)c2c(cccc2N2CCC[C@H]2CO)OCCCN1C1CC1	-0.3	nt	-1.0	1.8	2.8	0.3
CN(CC(=O)N1CCN(c2ncccn2)CC1)S(=O)(=O)c1ccc(Cl)cc1	2.2*	0.2	0.9	-0.7	-2.3	-1.4
N#C/C(=N\Nc1ccccc1F)C(=N)N1CCCCC1	0.2	2.1	2.7	1.8	11.1*	5.1
COc1ccc(-c2nc(NC(=O)Cn3c(=O)oc4ccccc43)sc2C)cc1	-0.2	4.7*	-0.2	-4.1	1.9	3.2
CN(C)/N=C/C=C1\CCC/C(=C/c2cccs2)C1=O	-0.2	4.4*	1.4	-3.7	12.1*	1.4
CSc1cccc(NC(=O)CSc2ncccc2C(=O)Oc2cccc([N+](=O)[O-])c2)c1	1.4*	-0.5	-0.5	-0.3	2.8	1.6
CCCCCCCCN1C(=O)[C@@H](CC(=O)NCC2CCCCC2)C[C@@]2(C(=O)OC)C1=C[C@H](COCc1ccccc1)O[C@@H]2C	0.2	nt	0.2	2.5	1.8	2.7
O=C(NCc1ccccc1)C1Cc2c(-c3ccc4c(c3)OCO4)ccnc2O1 (stereo not given)	-0.9	nt	4.4*	2.5	-2.7	-0.2
